Here are results for seven molecules from PubChem BioAssay (NCI).

Test systems include HCT-15 colon; HT29 colon; SNB-75 CNS; SNB-19 CNS; U251 CNS; PC-3 prostate; SK-MEL-5 melanoma; UACC-62 melanoma; LOX IMVI melanoma; SK-MEL-28 melanoma; SK-MEL-2 melanoma; EKVX NSCLC; SN12C renal; UO-31 renal; TK-10 renal; ACHN renal; CAKI-1 renal; A498 renal; CCRF-CEM leukemia; MOLT-4 leukemia.
Common to all, as to experiment: NCI-60 one-dose screen, 48 h (100 = growth as untreated, 0 = no growth, -100 = all killed)
Conditions in all cases: 10 µM unless noted

SMILES strings stand for the structures. Several values for one entry are separate records, joined by “and”; a condition that tells them apart may be missing. Identical values can stand only once. This is part of a sample that, as a whole, favours compounds with a hit. Of some 83,000 tested, about 20% had one in any assay.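 How to read the values: 0–100, growth inhibition (40 = 60% inhibited); 0, no net growth; -100 to 0, cell death (-40 = 40% of starting cells died; -100 = all dead).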 Values without a mark were called inactive. Activity calls are given as the source filed them. The calls were made as follows: active = growth percent below 10; inactive = the rest.

For the molecule `Cc1c(O)c(O)cc2c3c(oc12)CC(c1ccc2c(c1)OCO2)CC3=O` (stereo not given), the growth in the experiment with HCT-15 colon was 64.5%; in the experiment on HT29 colon, 94.3%; in the experiment on SNB-75 CNS it was 87.8%; in the experiment with SNB-19 CNS, 101%; in the experiment with U251 CNS, 100%; with PC-3 prostate, 81.1%. Also, the growth in the experiment on SK-MEL-5 melanoma is 82.1%; in the experiment on UACC-62 melanoma it was 53.4%; in the experiment with LOX IMVI melanoma, 59.7%; in the experiment with SK-MEL-28 melanoma, 105%; with SK-MEL-2 melanoma it was 83.8%; in the experiment on EKVX NSCLC, 79%. The growth is 94.9% in the experiment on SN12C renal; 56% with UO-31 renal; 115% in the experiment with TK-10 renal; 75.9% in the experiment on ACHN renal; 98.6% with CAKI-1 renal; 102% in the experiment with A498 renal. The growth is 69.3% with CCRF-CEM leukemia and 84.4% in the experiment on MOLT-4 leukemia.
For `O=c1cc(N/N=C/c2ccc(F)cc2)c2cc(Cl)ccc2[nH]1`, the growth was 83.4% in the experiment with HCT-15 colon; 88.4% with HT29 colon; 131% in the experiment with SNB-75 CNS; 91.1% with SNB-19 CNS; 94.4% with U251 CNS; -43% (active) in the experiment with PC-3 prostate. Besides, the growth with SK-MEL-5 melanoma is 11.6%; in the experiment with UACC-62 melanoma, 80.4%; in the experiment with LOX IMVI melanoma it was 95.6%; in the experiment on SK-MEL-28 melanoma, 90%; in the experiment on SK-MEL-2 melanoma, 77.2%; in the experiment on EKVX NSCLC, 74.2%. For the same molecule, the growth is 92.3% in the experiment with SN12C renal; 79% in the experiment with UO-31 renal; 91.5% with TK-10 renal; 91.1% in the experiment with ACHN renal; 99% with CAKI-1 renal; 90.5% in the experiment with A498 renal. The growth is -13.2% (active) in the experiment on CCRF-CEM leukemia and -15.8% (active) in the experiment with MOLT-4 leukemia.
Take `COc1cc(NS(=O)(=O)C(C)C)cc(-c2cc(-c3ccc(N4CCNCC4)cc3)cnc2N)c1`: the growth in the experiment with HCT-15 colon was 112%; in the experiment on HT29 colon it was 31.9%; with SNB-75 CNS, 53.7%; in the experiment on SNB-19 CNS, 94.2%; in the experiment on U251 CNS it was 77.1%; with PC-3 prostate, 72%. In addition, the growth in the experiment with SK-MEL-5 melanoma was 102%; in the experiment with UACC-62 melanoma, 110%; in the experiment with LOX IMVI melanoma it was 67.3%; with SK-MEL-28 melanoma, 107%; with SK-MEL-2 melanoma, 117%; in the experiment with EKVX NSCLC, 109%. For the same molecule, the growth in the experiment on SN12C renal was 64.6%; with UO-31 renal it was 70%; in the experiment with TK-10 renal, 115%; in the experiment with ACHN renal, 93.2%; with CAKI-1 renal, 87.1%; in the experiment on A498 renal, 75.3%. The growth with CCRF-CEM leukemia was 66.7%; in the experiment with MOLT-4 leukemia, 37.2%.
For the molecule `CC12CCC(C(=O)CC1=O)C2(C)C` (stereo not given), the growth in the experiment on HCT-15 colon is 103% and 106%; with HT29 colon it was 108% and 109%; in the experiment with SNB-75 CNS, 87.5% and 95.1%; in the experiment on SNB-19 CNS, 107% and 105%; with U251 CNS it was 99.6% and 100%; in the experiment on PC-3 prostate, 97.2% and 104%. The growth is 99.8% and 104% in the experiment on SK-MEL-5 melanoma; 102% and 106% in the experiment on UACC-62 melanoma; 97.3% and 95.3% with LOX IMVI melanoma; 106% with SK-MEL-28 melanoma; 110% in the experiment with SK-MEL-2 melanoma; 97.5% with EKVX NSCLC. In addition, the growth in the experiment on SN12C renal was 102%; with UO-31 renal, 88.3% and 87.1%; in the experiment with TK-10 renal it was 100% and 105%; in the experiment on ACHN renal it was 107% and 106%; in the experiment with CAKI-1 renal, 101% and 97%; in the experiment with A498 renal, 93.2% and 108%. Further, the growth was 103% and 96.8% in the experiment on CCRF-CEM leukemia; 82.6% and 96.5% in the experiment with MOLT-4 leukemia.
As for `COc1cc(-c2nc3occn3c2-c2ccnc(NCCCNS(=O)(=O)c3ccc(O)cc3)n2)ccc1F`, the growth in the experiment on HCT-15 colon is 114%; in the experiment with HT29 colon it was 66.4%; in the experiment on SNB-75 CNS, 97.6%; with SNB-19 CNS it was 124%; in the experiment with U251 CNS, 108%; with PC-3 prostate, 94.6%. Moreover, the growth is 62.8% with SK-MEL-5 melanoma; 21% in the experiment on UACC-62 melanoma; 55.6% in the experiment on LOX IMVI melanoma; 27.7% in the experiment with SK-MEL-28 melanoma; 28.4% with SK-MEL-2 melanoma; 104% in the experiment with EKVX NSCLC. For the same molecule, the growth is 95.8% with SN12C renal; 105% in the experiment with UO-31 renal; 133% with TK-10 renal; 86.3% in the experiment on ACHN renal; 92.6% with CAKI-1 renal; 104% with A498 renal. The growth in the experiment with CCRF-CEM leukemia was 75.4%; with MOLT-4 leukemia, 101%.
As for `CCC(=C(c1ccc(OCCCN(C)C)cc1)c1ccc(OCCCN(C)C)cc1)c1ccc(Cl)cc1`, the growth with HCT-15 colon is -83.3% (active); with HT29 colon it was -74.5% (active); with SNB-75 CNS, -96.6% (active); in the experiment with SNB-19 CNS it was -88.3% (active); in the experiment on U251 CNS, -83.4% (active); in the experiment on PC-3 prostate, -66.2% (active). The growth is -96.3% (active) with SK-MEL-5 melanoma; -80% (active) in the experiment with UACC-62 melanoma; -84.3% (active) in the experiment with LOX IMVI melanoma; -89.8% (active) in the experiment on SK-MEL-28 melanoma; -72.1% (active) with SK-MEL-2 melanoma; -86.8% (active) in the experiment with EKVX NSCLC. Moreover, the growth with SN12C renal is -94.1% (active); in the experiment on UO-31 renal, -93.6% (active); in the experiment with TK-10 renal it was -85.2% (active); in the experiment with ACHN renal, -95.8% (active); in the experiment with CAKI-1 renal it was -96.1% (active); in the experiment with A498 renal it was -86.3% (active). In addition, the growth in the experiment on CCRF-CEM leukemia is -67.9% (active); in the experiment with MOLT-4 leukemia, -61.9% (active).
Turning to `O=C(/C=C/c1ccc([N+](=O)[O-])cc1)c1ccccc1`, the growth is 77.2% in the experiment with HCT-15 colon; 50.7% in the experiment with HT29 colon; 83.4% in the experiment with SNB-75 CNS; 98.5% in the experiment on SNB-19 CNS; 80.8% in the experiment on U251 CNS; 77.5% in the experiment with PC-3 prostate. The growth in the experiment with SK-MEL-5 melanoma was 94.5%; in the experiment on UACC-62 melanoma it was 94.9%; in the experiment with LOX IMVI melanoma it was 61.4%; with SK-MEL-28 melanoma, 103%; with SK-MEL-2 melanoma, 91.1%; with EKVX NSCLC, 90.8%. The growth is 99.8% in the experiment with SN12C renal; 74.8% in the experiment on UO-31 renal; 68.9% with TK-10 renal; 99.6% in the experiment with ACHN renal; 96.2% in the experiment with CAKI-1 renal; 103% in the experiment on A498 renal. For the same molecule, the growth with CCRF-CEM leukemia was 76.7%; with MOLT-4 leukemia it was 55.1%.
